Cruzain Triton: inhibitors of Trypanosoma cruzi cruzain with detergent | AID 1478 | 200,000 tested, 0.43% active | Potency, µM, for inactives: max response, negative = inhibition, usual class: inhibitors | purified cruzain, Z-FR-AMC fluorescence, 0.01% Triton | P25779;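 note: plate controls were neutral wells for no effect and buffer without enzyme for full effect; nearly all actives have a fitted effect of over 40% in size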
Target sequence (P25779 123-467 limits assumed): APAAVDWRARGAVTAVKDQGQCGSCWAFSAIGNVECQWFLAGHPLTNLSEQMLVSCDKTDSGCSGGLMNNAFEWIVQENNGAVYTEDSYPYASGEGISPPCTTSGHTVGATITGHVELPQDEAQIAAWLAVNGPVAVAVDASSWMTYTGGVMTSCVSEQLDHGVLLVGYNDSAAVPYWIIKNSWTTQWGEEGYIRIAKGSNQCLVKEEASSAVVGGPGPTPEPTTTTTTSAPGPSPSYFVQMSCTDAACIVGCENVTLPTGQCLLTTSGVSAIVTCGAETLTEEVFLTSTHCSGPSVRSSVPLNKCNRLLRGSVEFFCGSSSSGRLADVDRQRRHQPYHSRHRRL
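Sodium acetate buffer (100 mM, pH 5.5) containing 5 mM DTT and 0.01% Triton X-100 hosted 1.5 nM cruzain and test compound for 15 min at room temperature. Cleavage of 2 uM Z-FR-AMC was then tracked by fluorescence.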
Cruzain noTriton: blocks cruzain activity in detergent-free assay | Potency, µM, without a hit: max response, negative = inhibition, most hits filed as inhibitors | purified cruzain, Z-FR-AMC fluorescence, no detergent | 200,000 tested, 2.3% active;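 note: plate controls were enzyme without inhibitor for no effect and buffer without enzyme for full effect; nearly all actives have a fitted effect of over 40% in size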
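Purified cruzain at 1.5 nM, pre-incubated 15 min with compound at room temperature in 100 mM sodium acetate pH 5.5, 5 mM DTT, 0.00005% Triton X-100. Reaction started with 2 uM Z-FR-AMC; AMC fluorescence increase over 60 s gives rate.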
* marks the source's active call; other numbers are inactive results; ? = inconclusive. Shown are actives, neighbours in structure and some others; about 2.5% of the full set was active somewhere. Calls come from the whole dose curve; as a rule, active = well fitted curve in the direction sought with a large enough effect; inconclusive = small, poorly fitted or top-dose-only effect, or another doubt; inactive = no such curve, though single readings can be large; an effect the other way counts as inactive or inconclusive. Potency is the fitted concentration of half-maximal effect.

SMILES	Cruzain Triton	Cruzain noTriton
COc1ccc(OC)c(CNC(=O)c2ccc3c(c2)c(C)c(C)n3C)c1	-2%	?
O=C(O)[C@@H]1[C@@H](C(=O)O)[C@@]23CCCC2=C2CC[C@@]3(C(=O)O)[C@@]3(C(=O)O)C[C@@]213	5%	0%
COc1ccc(C2=C(C)C(N3CCC(C(=O)NCc4ccco4)CC3)=NS2(=O)=O)cc1	-5%	4%
CC(=O)c1sc2nc(-c3cccs3)ccc2c1N	-13%	-8%
CC(=O)c1ccc(NC(=O)c2sc(-n3nc(C)c(Cc4ccccc4)c3C)nc2C)cc1	-3%	?
CCN(CC)S(=O)(=O)c1csc(C(=O)NCc2ccccc2)c1	-1%	-10%
Cn1c(=O)c(C(=O)COC(=O)c2cc(-c3ccccc3)nc3ccccc23)c(N)n(Cc2ccccc2)c1=O	0%	10µM*
CC(CCC(=O)O)C1CCC2C3CC[C@H]4CC(O)CC[C@@]4(C)C3CC[C@@]12C (some centres undefined)	-2%	0%
Cc1ccc(C)c(-n2c3nc(=O)[nH]c(=O)c-3cc3c(C)nn(-c4ccccc4)c32)c1	-2%	6%
O=C(NCc1ccc(F)cc1)c1ccc2c(c1)N(Cc1c(F)cccc1Cl)C(=O)CS2	-5%	?
Cc1cccc(NC(=O)Cn2c(=O)n(Cc3ccc4c(c3)OCO4)c(=O)c3ccccc32)c1	-6%	20µM*
CCOC(=O)c1c(NC(=S)Nc2cc([N+](=O)[O-])ccc2OC)sc2c1CCCCC2	-6%	13µM*
Clc1cccc(-c2cc3nc4c(c(N5CCNCC5)n3n2)CCCC4)c1	-5%	25µM*
CCc1ccc(NC(=O)Nc2ccccc2OCc2cc(=O)n3ccccc3n2)cc1	3%	6%
Nc1nnc(CC(=O)N/N=C/c2ccc(-c3ccccc3)o2)s1	-13%	-9%
CN1CCN(c2ncc3ncc(=O)n(C[C@H]4CCCO4)c3n2)CC1	?	20µM*
COc1ccc(OC)c(C2=NNC(=NCc3ccc4c(c3)OCO4)SC2)c1	-8%	13µM*
CCOC(=O)C(C)Sc1nc(-c2ccccc2)ccc1C#N (centres undefined)	-9%	-7%
CN1C(=O)/C(=C/c2cc(N=Nc3ccccc3)ccc2O)SC1=S	-5%	16µM*
CCCc1cc(=O)oc2c(CN3CCN(C)CC3)c(O)c(Cl)cc12	32µM*	?
O=[N+]([O-])c1ccc(N2CCN(S(=O)(=O)c3ccc(Cl)c(Cl)c3)CC2)cc1NCCN1CCOCC1	-5%	6%
COc1ccc(C2=CC(c3ccc(OC)c(OC)c3)NC(=S)N2)cc1 (centres undefined)	4%	-2%
CCCn1c(SC(C(=O)Nc2cccc(OC)c2)c2ccccc2)nc2ccccc2c1=O (centres undefined)	-4%	10µM*
Cc1cccc(-c2noc(-c3ccc(NCc4ccccc4)c([N+](=O)[O-])c3)n2)c1	-4%	9%
Cc1ccc(Cn2ccc(NC(=O)c3cc(-c4ccc(F)cc4)on3)n2)cc1	8%	20µM*
SMILES	Cruzain Triton	Cruzain noTriton
O=[N+]([O-])c1ccc(Nc2ccccc2)cc1	-10%	-11%
COC(=O)Cc1c(C)c2ccc(O)c(CN3CCCC(C)C3)c2oc1=O (centres undefined)	25µM*	?
CCOC(=O)N1CCC(NC(=O)c2ccc(CS(=O)(=O)c3ccc(OC)cc3)o2)CC1	1%	-2%
COc1cccc(-n2c(C)nc3cc(C(=O)O)ccc32)c1	-1%	0%
O=C(Nc1ccc(Cl)cc1)Nc1nnc(CSCc2ccc(Cl)cc2)s1	1%	5µM*
COC(=O)/C=c1/s/c(=C(/C#N)C(=O)NCc2ccccc2)n(-c2ccccc2)c1=O	1%	?
O=C(O)c1c(C(=O)O)c2ccccc2[nH]c1=O	-5%	-9%
O=C(Nc1ccc(O)c(-c2nc3ccccc3s2)c1)c1cc(=O)c2ccccc2o1	-14%	?
COC(=O)COc1cccc(NC(=O)c2ccc(C)cc2)c1	1%	-5%
Cc1ccc2nc(-c3ccc(NC(=O)CCN4C(=O)c5ccccc5C4=O)cc3)sc2c1	4%	?
CCOc1ccc(C2Nc3ccc4ccccc4c3-c3c2c(=O)oc2ccccc32)cc1 (centres undefined)	-13%	7.9µM*
CCCCCC(=O)N(c1ccc(OCC)cc1)S(=O)(=O)c1ccc2c(c1)n(C)c(=O)n2C	0%	-8%
COc1ccc2c(c1)CC(NC(=O)Nc1c(C)cc(C)cc1C)CO2 (centres undefined)	5%	-1%
Cc1ccc(C(=O)CC(=O)COc2ccc(Cl)cc2C)cc1	-4%	11%
COC(=O)c1ccc(C(NC(=O)OCc2ccccc2)/C(F)=C/[C@@H](C)C(=O)N(C)Cc2cccnc2)cc1 (some centres undefined)	-1%	?
CCOC(=O)c1[nH]c(C)c(C(=O)NC(CC)Cc2ccccc2)c1C (centres undefined)	-5%	-4%
C[C@H]1/C=C\CC(=O)NCc2cccc(c2)CNC(=O)N[C@H]1c1ccccc1	2%	?
COc1ccc(-c2cc3ccccc3oc2=O)cc1NC(=O)c1ccc(Br)o1	-21%	25µM*
CCc1c(C)sc2c1CCN(C(=O)Nc1ccccc1C(=O)OC)C2c1ccc(F)cc1 (centres undefined)	0%	?
CC(C)=NNc1nc(-c2ccccc2)cs1	-1%	-9%
Cc1cc(C)cc(OCC(=O)NCCc2nc3ccccc3[nH]2)c1	16µM*	17%
O=C(Nc1ccc(C(=O)N2CCN(c3ccccc3)CC2)cc1)c1nsc2ccccc12	-1%	-29%
CCN1C(c2ccccc2)=C(c2ccccc2)S/C1=C/C=C1\SC(=S)N(C)C1=O	-6%	10µM*
Nc1cc(C(=O)OCC(=O)NCc2ccc(F)cc2)ccc1Cl	4%	0%
CCOC(=O)c1nn(-c2cccc(OC)c2)c2nc(Nc3ccccc3)cc(=O)n12	-6%	?
SMILES	Cruzain Triton	Cruzain noTriton
COC(=O)c1cc(Cl)ccc1NC(=O)CSc1ncc(S(=O)(=O)c2ccc(Br)cc2)c(=O)[nH]1	25µM*	?
O=C(CCC(=O)c1cccs1)OCC(=O)N1CCN(C(=O)c2ccco2)CC1	3%	2%
COC(=O)c1nnc(SC)nc1C(=O)OC	1%	3%
Cc1ccc(NS(=O)(=O)c2ccc(-c3cc(C)no3)cc2)c(C)c1	-10%	-7%
CCc1ccc(NC(=O)Cn2nc(C(F)(F)F)c3c2CCC3)cc1	-3%	-18%
O=C(Nc1ccc(OC(=O)c2ccccc2)c(-c2nc3ccccc3s2)c1)c1ccccc1	-1%	7.9µM*
COc1cc(C(CC(=O)NCc2ccccc2Cl)N2Cc3ccccc3C2=O)cc(OC)c1OC (centres undefined)	?	16µM*
CC(=O)C1CCC2C3CCC4=CC(=O)CC[C@@]4(C)C3CC[C@]12C (some centres undefined)	-6%	-7%
COc1ccc(CCC(=O)c2c(O)cc(O[C@@H]3O[C@H](CO)[C@@H](O)[C@H](O)[C@H]3O[C@@H]3O[C@@H](C)[C@H](O)[C@@H](O)[C@H]3O)cc2O)cc1O	9%	?
CN(C)S(=O)(=O)c1cccc(C(=O)N2CCc3ccccc32)c1	0%	-7%
CCCCCCc1cc2cc(S(=O)(=O)c3ccc(F)c(Cl)c3)c(=O)oc2cc1O	-11%	20µM*
